# Measured values taken from the supplement of paper PMC8728848.
# Many of the other results were omitted from the sample, so the strongest signals are more common in it than they were.
# B1: Dectin-1 (Mus musculus), Q6QLQ4 (protein)
# chain: GHNSGRNPEEKDNFLSRNKENHKPTESSLDEKVAPSKASQTTGGFSQPCLPNWIMHGKSCYLFSFSGNSWYGSKRHCSQLGAHLLKIDNSKEFEFIESQTSSHRINAFWIGLSRNQSEGPWFWEDGSAFFPNSFQVRNTAPQESLLHNCVWIHGSEVYNQICNTSSYSICEKEL
# Columns and labels:
# Experiment in all cases: glycan array binding signal (z-score within array); higher = stronger binding
# Conditions in all cases: glycan notation: IUPAC condensed, linker removed
# [1] = biological target: 3dGal(b1-3)[Fuc(a1-4)]Glc
# In short: (§1)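 Arrays were curated from the Consortium for Functional Glycomics database, 3228 in total, and kept only where the protein sequence was available. Binding is expressed as a within-array Z-score. This score was averaged across arrays of the same protein sequence at different concentrations or buffers and across linkers, and negative values can be read as non-binding.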
# [2] = biological target: Ara(a1-5)Ara(a1-5)Ara(a1-5)Ara(a1-5)Ara(a1-5)Ara(a1-5)Ara
# In short: as §1
# Fuc(a1-6)GlcNAc = biological target: Fuc(a1-6)GlcNAc
# In short: as §1
# [3] = biological target: Gal(b1-3)GalNAc(b1-4)[Neu5Ac(a2-3)]Gal(b1-4)Glc
# In short: as §1
# Gal(b1-3)GlcNAc = biological target: Gal(b1-3)GlcNAc
# In short: as §1
# [4] = biological target: Gal(b1-3)GlcNAc(b1-3)[Fuc(a1-3)[Gal(b1-4)]GlcNAc(b1-6)]Gal(b1-4)]GlcNAc(b1-6)[Gal(b1-4)]GlcNAc(b1-3)]Gal(b1-4)Glc
# In short: as §1
# Gal3S(b1-4)GlcNAc = biological target: Gal3S(b1-4)GlcNAc
# In short: as §1
# Glc(a1-2)Glc(a1-2)Glc = biological target: Glc(a1-2)Glc(a1-2)Glc
# In short: as §1
# Glc(a1-4)Glc(a1-6)Glc = biological target: Glc(a1-4)Glc(a1-6)Glc
# In short: as §1
# Glc(a1-6)Glc(a1-6)Glc = biological target: Glc(a1-6)Glc(a1-6)Glc
# In short: as §1
# [5] = biological target: Glc(b1-3)Glc(b1-3)Glc(b1-3)Glc(b1-3)Glc(b1-3)Glc(b1-3)Glc(b1-3)Glc(b1-3)Glc(b1-3)Glc(b1-3)Glc
# In short: as §1
# [6] = biological target: Glc(b1-3)Glc(b1-3)Glc(b1-3)Glc(b1-3)Glc(b1-3)Glc(b1-3)Glc(b1-3)Glc(b1-3)Glc(b1-3)Glc(b1-3)Glc(b1-3)Glc
# In short: as §1
# [7] = biological target: Glc(b1-3)Glc(b1-3)Glc(b1-3)Glc(b1-3)Glc(b1-3)Glc(b1-3)Glc(b1-3)Glc(b1-3)Glc(b1-3)Glc(b1-3)Glc(b1-3)Glc(b1-3)Glc
# In short: as §1
# Glc(b1-3)Glc(b1-4)Glc = biological target: Glc(b1-3)Glc(b1-4)Glc
# In short: as §1
# [8] = biological target: Glc(b1-3)Glc(b1-4)Glc(b1-4)Glc
# In short: as §1
# [9] = biological target: Glc(b1-4)Glc(b1-4)Glc(b1-4)Glc(b1-4)Glc(b1-4)Glc(b1-4)Glc(b1-4)Glc(b1-4)Glc(b1-4)Glc(b1-4)Glc
# In short: as §1
# GlcA(b1-3)Gal = biological target: GlcA(b1-3)Gal
# In short: as §1
# [10] = biological target: GlcA3S(b1-3)Gal(b1-4)GlcNAc(b1-3)Gal(b1-4)Glc
# In short: as §1
# GlcNAc(b1-3)Gal(b1-4)Glc = biological target: GlcNAc(b1-3)Gal(b1-4)Glc
# In short: as §1
# [11] = biological target: Man(a1-2)Man(a1-2)Man(a1-3)[Man(a1-2)Man(a1-6)[Man(a1-3)]Man(a1-6)]Man(b1-4)GlcNAc(b1-4)GlcNAc
# In short: as §1
# [12] = biological target: Man(b1-4)Man(b1-4)Man(b1-4)Man(b1-4)Man
# In short: as §1
# [13] = biological target: Neu(a2-3)Gal(b1-4)[Fuc(a1-3)]GlcNAc(b1-3)Gal(b1-4)Glc
# In short: as §1
# [14] = biological target: Neu5Ac(a2-3)Gal(b1-3)GalNAc(b1-4)[Neu5Ac(a2-3)]Gal(b1-4)Glc
# In short: as §1
# [15] = biological target: Neu5Ac(a2-3)Gal(b1-3)GlcNAc(b1-3)Gal(b1-4)Glc
# In short: as §1
# [16] = biological target: Neu5Ac(a2-3)Gal(b1-3)[Neu5Ac(a2-6)]GalNAc
# In short: as §1
# [17] = biological target: Neu5Ac(a2-3)Gal(b1-4)GlcNAc6S(b1-3)Gal6S(b1-3)GlcNAc6S
# In short: as §1
# [18] = biological target: Neu5Ac(a2-3)Gal(b1-4)[Fuc(a1-3)]GlcNAc(b1-3)Gal
# In short: as §1
# [19] = biological target: Neu5Ac(a2-6)Gal(b1-4)GlcNAc(b1-2)Man(a1-3)[Neu5Ac(a2-6)Gal(b1-4)GlcNAc(b1-2)Man(a1-6)]Man(b1-4)GlcNAc(b1-4)GlcNAc
# In short: as §1
# [20] = biological target: Neu5Ac(a2-6)Gal(b1-4)GlcNAc(b1-3)[Neu5Ac(a2-6)Gal(b1-4)GlcNAc(b1-6)]Gal(b1-4)Glc
# In short: as §1
binder,measurement,setting,value
B1,glycan array binding signal (z-score),[1],0.092
same,glycan array binding signal (z-score),[2],-0.064
same,glycan array binding signal (z-score),Fuc(a1-6)GlcNAc,-0.091
same,glycan array binding signal (z-score),[3],-0.091
same,glycan array binding signal (z-score),Gal(b1-3)GlcNAc,-0.088
same,glycan array binding signal (z-score),[4],0.102
same,glycan array binding signal (z-score),Gal3S(b1-4)GlcNAc,-0.071
same,glycan array binding signal (z-score),Glc(a1-2)Glc(a1-2)Glc,-0.135
same,glycan array binding signal (z-score),Glc(a1-4)Glc(a1-6)Glc,0.413
same,glycan array binding signal (z-score),Glc(a1-6)Glc(a1-6)Glc,-0.113
same,glycan array binding signal (z-score),[5],1.33
same,glycan array binding signal (z-score),[6],5.34
same,glycan array binding signal (z-score),[7],13.4
same,glycan array binding signal (z-score),Glc(b1-3)Glc(b1-4)Glc,-0.135
same,glycan array binding signal (z-score),[8],-0.135
same,glycan array binding signal (z-score),[9],0.216
same,glycan array binding signal (z-score),GlcA(b1-3)Gal,-0.06
same,glycan array binding signal (z-score),[10],-0.078
same,glycan array binding signal (z-score),GlcNAc(b1-3)Gal(b1-4)Glc,-0.029
same,glycan array binding signal (z-score),[11],-0.004
same,glycan array binding signal (z-score),[12],-0.113
same,glycan array binding signal (z-score),[13],-0.091
same,glycan array binding signal (z-score),[14],-0.039
same,glycan array binding signal (z-score),[15],-0.091
same,glycan array binding signal (z-score),[16],-0.069
same,glycan array binding signal (z-score),[17],-0.054
same,glycan array binding signal (z-score),[18],-0.091
same,glycan array binding signal (z-score),[19],-0.091
same,glycan array binding signal (z-score),[20],-0.091
